Targets include FNBP1L; FOXK1; FOXN4; FNTB.
Common to all, as to experiment: pooled miR-30 sensor sort-seq; sequence = guide strand
Conditions in all cases: shRNA
Note: reference of the scale not given here.

In turn, TTGTAGTTGCTTGTAAATCTGA had a sensor-assay potency score (higher = more potent) with FNBP1L of -0.235.

In turn, TTCAAAGAGAGGTTGTGCCGGA came in with a sensor-assay potency score (higher = more potent) in the assay with FOXK1 of 0.647.

The sequence TCAGCTTGTCCAACTCCTCAGG showed a sensor-assay potency score (higher = more potent) with FOXN4 of -0.891.

As to ATTCCTGACATTATGGATGAGG, in the assay with FOXN4, the sensor-assay potency score (higher = more potent) was -0.583.

As to TGAGTTTCGAATAATTCCTGAC, in the assay with FOXN4, the sensor-assay potency score (higher = more potent) is -0.212.

The sequence TTGACTGCTGCATATGTGGGTG displayed a sensor-assay potency score (higher = more potent) in the assay with FNTB of -0.313.

Values taken from the OligoGym collection.
